Hit rate of the full screen: of about 5,500 compounds, about 2,000 (36%) were called active. About 18% were inconclusive and are not listed. This is one part of the list. Values without a mark were called inactive. No stated cut-off is given here; in the data, active means normalized growth mostly below about 0.91 (no sharp cut-off); inconclusive means no clear call, values can overlap the other calls; inactive means mostly above about 0.92.
Test: chemical genetic growth profiling, strain panel (AID 1159580);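 further: tested at 20 µM; growth read once vehicle control cultures reached saturation at 30 °C; 1 = growth at the plate median or of vehicle wells; lower values mean less growth of the strain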
Details: S. cerevisiae deletion strains, growth OD

Structure (SMILES): CC(C)=CCCC(C)C1CC[C@@]2(C)C3=C(CC[C@]12C)C1(C)CC[C@H](O)C(C)(C)C1CC3 (stereo not given in full)
- normalized growth (locus YBR021W, strain FUR4, active compounds read low): 0.867
- normalized growth (locus YBR229C, strain ROT2, active compounds read low): 1.02
- normalized growth (locus YCL029C, strain bik1, active compounds read low): 0.972
- normalized growth (locus YDL035C, strain GPR1, active compounds read low): 0.904
- normalized growth (locus YDL074C, strain BRE1, active compounds read low): 0.962
- normalized growth (locus YDL101C, strain DUN1, active compounds read low): 0.992
- normalized growth (locus YDL185W, strain tfp1, active compounds read low): 1.01
- normalized growth (locus YDL192W, strain arf1, active compounds read low): 0.977
- normalized growth (locus YDR101C, strain arx1, active compounds read low): 1.01
- normalized growth (locus YDR150W, strain NUM1, active compounds read low): 1.05
- normalized growth (locus YDR162C, strain NBP2, active compounds read low): 0.958
- normalized growth (locus YDR318W, strain mcm21, active compounds read low): 0.985
- normalized growth (locus YDR388W, active compounds read low): 1.03
- normalized growth (locus YDR502C, strain sam2, active compounds read low): 0.945
- normalized growth (locus YER110C, active compounds read low): 1.01
- normalized growth (locus YER155C, strain BEM2, active compounds read low): 1.03
- normalized growth (locus YER167W, strain BCK2, active compounds read low): 1.05
- normalized growth (locus YGL078C, strain dbp3, active compounds read low): 0.875 (active)
- normalized growth (locus YGL086W, strain mad1, active compounds read low): 1
- normalized growth (locus YGL248W, strain PDE1, active compounds read low): 0.929
- normalized growth (locus YGR135W, strain pre9, active compounds read low): 0.941
- normalized growth (locus YGR252W, strain gcn5, active compounds read low): 0.78
- normalized growth (locus YHR079C, strain IRE1 (second series), active compounds read low): 1.01
- normalized growth (locus YHR094C, strain hxt1, active compounds read low): 1.02
- normalized growth (locus YHR129C, strain ARP1, active compounds read low): 1.04
- normalized growth (locus YHR200W, strain rpn10, active compounds read low): 1.01
- normalized growth (locus YIL066C, strain RNR3, active compounds read low): 1.03
- normalized growth (locus YIL073C, strain SPO22, active compounds read low): 0.923
- normalized growth (locus YIL125W, strain kgd1, active compounds read low): 1.04
- normalized growth (locus YIR030C, strain dcg1, active compounds read low): 1.02
- normalized growth (locus YJL095W, strain BCK1, active compounds read low): 0.947
- normalized growth (locus YJL134W, strain LCB3, active compounds read low): 1.04
- normalized growth (locus YJL168C, strain set2, active compounds read low): 1.02
- normalized growth (locus YJL187C, strain SWE1 (second series), active compounds read low): 0.959
- normalized growth (locus YKL009W, strain mrt4, active compounds read low): 0.822 (active)
- normalized growth (locus YKL068W, active compounds read low): 1.03
- normalized growth (locus YKL085W, strain MDH1 (second series), active compounds read low): 1.05
- normalized growth (locus YKL085W, strain MDH1, active compounds read low): 1.05
- normalized growth (locus YKR001C, strain vps1, active compounds read low): 0.94
- normalized growth (locus YLR039C, strain RIC1, active compounds read low): 0.702
- normalized growth (locus YLR058C, strain SHM2, active compounds read low): 0.981
- normalized growth (locus YLR102C, strain apc9, active compounds read low): 1.01
- normalized growth (locus YLR262C, strain YPT6, active compounds read low): 0.664
- normalized growth (locus YLR268W, strain sec22, active compounds read low): 0.957
- normalized growth (locus YLR371W, strain rom2, active compounds read low): 1.02
- normalized growth (locus YLR418C, strain cdc73, active compounds read low): 0.877
- normalized growth (locus YML016C, strain PPZ1, active compounds read low): 1.03
- normalized growth (locus YML032C, strain rad52, active compounds read low): 0.956
- normalized growth (locus YML124C, strain tub3, active compounds read low): 1.03
- normalized growth (locus YMR078C, strain ctf18, active compounds read low): 1.03
- normalized growth (locus YMR223W, strain ubp8, active compounds read low): 0.978
- normalized growth (locus YMR307W, strain GAS1, active compounds read low): 0.952
- normalized growth (locus YNL067W, strain RPL9B, active compounds read low): 0.988
- normalized growth (locus YNL128W, strain TEP1, active compounds read low): 0.98
- normalized growth (locus YNL233W, strain BNI4, active compounds read low): 0.994
- normalized growth (locus YNL250W, strain rad50, active compounds read low): 0.966
- normalized growth (locus YNL271C, strain bni1, active compounds read low): 0.994
- normalized growth (locus YNL298W, strain CLA4, active compounds read low): 0.924
- normalized growth (locus YNL307C, strain MCK1, active compounds read low): 0.998
- normalized growth (locus YNR052C, strain pop2, active compounds read low): 0.961
- normalized growth (locus YOL006C, strain TOP1, active compounds read low): 0.903
- normalized growth (locus YOL012C, strain htz1): 1.68
- normalized growth (locus YOL147C, strain pex11, active compounds read low): 1.04
- normalized growth (locus YOR061W, strain CKA2, active compounds read low): 1.01
- normalized growth (locus YOR069W, strain VPS5, active compounds read low): 1.02
- normalized growth (locus YOR136W, strain idh2, active compounds read low): 0.998
- normalized growth (locus YOR144C, strain elg1, active compounds read low): 1.02
- normalized growth (locus YOR184W, strain ser1, active compounds read low): 0.891
- normalized growth (locus YOR316C, strain cot1, active compounds read low): 1.02
- normalized growth (locus YPL241C, strain CIN2, active compounds read low): 1.03
- normalized growth (locus YPR119W, strain clb2, active compounds read low): 1.03
- normalized growth (locus YPR141C, strain kar3, active compounds read low): 1.04
- normalized growth (locus YPR163C, strain tif3, active compounds read low): 0.93
- normalized growth (locus YPR167C, strain met16, active compounds read low): 0.973
- normalized growth (strain wtn01, active compounds read low): 0.974

— PubChem BioAssay AID1159580 (chemical genetic matrix, 2015)
